Screen size: about 2,200 compounds; about 1,200 (55%) were called active. No cut-off is given here; in the data, nearly all actives have IC50 up to about 92 µM. So high a share suggests a set chosen from earlier hits. This is one part of the list.

For 62 molecules, IC50 results are on record in PubChem BioAssay AID2501 (Southern Research Specialized Biocontainment Screening …, 2010).

The nature of this test: counter assay for TAg ATPase ADP read-out – biochemical, ADP-Hunter, fluorescence, counter-screen (AID 2501).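 For inhibition: higher means more inhibition.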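 Note: purified T antigen ATPase.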 The settings on record: series mostly up to 100 µM.
What is called IC50 is the point on the concentration scale where inhibition reaches its midpoint. `COc1ccc(-n2c(/C=C/c3ccc(O)c(O)c3)nc3ccccc3c2=O)cc1`: the concentration for half-maximal inhibition (IC50) is 24.2 µM (active).
For the molecule `O=C1NC(=O)N(CCc2ccc(F)cc2)C(=O)/C1=C/c1ccco1`, the IC50 result was “inactive”.
Consider `NS(=O)(=O)c1ccc(-c2ccc(C=C3C(=O)NC(=O)NC3=O)o2)cc1`, for which the IC50 result is “inactive”.
Consider `Oc1cc2c(cc1O)[C@H]1c3ccccc3CN[C@@H]1CC2`, for which the IC50 entry was “inactive”.
Regarding `O=C1NC(=O)N(c2ccccc2)C(=O)/C1=C\C=C\c1ccccc1`, the IC50 result was “inactive”.
As for `O=C1NC(=O)N(c2ccc(Br)cc2)C(=O)/C1=C/c1ccsc1`, the IC50 result was “inactive”.
In the case of `O=c1[nH]c(=S)n(-c2ccccc2F)c(O)c1C=Nc1ccc(N2CCOCC2)cc1`, the 50% inhibitory concentration (IC50) was 5.34 µM (active).
With `N#Cc1c(/N=C/c2c(O)n(Cc3ccco3)c(=O)[nH]c2=O)sc2c1CCCC2`, the half-inhibitory concentration (IC50) is 27.2 µM (active).
Consider `Cc1cc(C=C2C(=O)N(C)C(=S)N(C)C2=O)c(C)n1-c1ccncc1`, for which the IC50 result was “inactive”.
Turning to `CCCN1CCc2cc(O)cc3c2[C@H]1Cc1ccc(O)c(O)c1-3`, the IC50 result is “inactive”.
For `COc1ccc(CN2C(=O)NC(=O)/C(=C/c3ccoc3)C2=O)cc1`, the IC50 result is “inactive”.
`Cc1ccc(N2C(=O)NC(=O)/C(=C/c3ccc(-c4ccc(C(=O)O)c(Cl)c4)o3)C2=O)cc1`: the IC50 entry was “inactive”.
The value for `CCOC(=O)CSCCOc1ccc(C=C2C(=O)NC(=O)NC2=O)cc1OC` was “inactive”; that for `NC(N)=Nc1ccc2[nH]c3c(c2c1)C[C@@]1(O)[C@H]2Cc4ccc(O)c5c4[C@@]1(CCN2CC1CC1)[C@H]3O5` was “inactive”; that for `CNC(=O)Oc1ccc2ncccc2c1` was 24.1 µM (active).
Turning to `Cc1ccc(N2C(=O)NC(=O)/C(=C\C=C\c3ccco3)C2=O)cc1C`, the IC50 entry is “inactive”.
The value for `CN(C)c1ccc(NC(=O)CN2CCC(O)(c3ccccc3)CC2)cc1` was 2.88 µM (active); that for `O=C1NC(=S)NC(=O)C1=Cc1ccc2c(c1)CCN2CCCCl` was “inactive”.
As to `N/C(=N\[N+](=O)[O-])N/N=C/c1ccc(O)cc1`, the IC50 was 2.93 µM (active).
As for `Cc1ccccc1-n1c(C)cc(/C=C2/C(=O)NC(=O)N(Cc3ccco3)C2=O)c1C`, the IC50 result is “inactive”.
The same measure for `CCC(C)N1C(=O)NC(=O)C2(Cc3c(ccc4ccccc34)N(C)C2)C1=O` (configuration not stated): 23.3 µM (active); for `CN(c1ccc(OCC(=O)N2CCN(C/C=C/c3ccccc3)CC2)cc1)S(=O)(=O)c1cccs1`: “inactive”.
Take `O=C1NC(=O)C(=Cc2ccccc2OCCOc2ccc([N+](=O)[O-])cc2)C(=O)N1`: the IC50 result was “inactive”.
With `CN1C(=O)/C(=C/C=C/c2ccco2)C(=O)NC1=S`, the IC50 entry was “inactive”.
For `CN1CCc2cc(O)cc3c2[C@H]1Cc1ccc(O)c(O)c1-3`, the IC50 entry was “inactive”.
The value for `COc1ccc(/C=C2/C(=O)NC(=O)N(Cc3ccco3)C2=O)cc1` was “inactive”; that for `O=C1NC(=O)C(=Cc2ccc(-c3cc(Cl)ccc3[N+](=O)[O-])o2)C(=O)N1` was “inactive”; that for `O=C1NC(=O)N(c2ccccc2)C(=O)/C1=C/c1ccc([N+](=O)[O-])s1` was “inactive”.
On to `COc1ccc(N2C(=O)/C(=C/c3ccc(C)o3)C(=O)NC2=S)c(OC)c1`, for which the IC50 result is “inactive”.
With `O=C1NC(=O)N(c2ccccc2)C(=O)/C1=C\c1ccc([N+](=O)[O-])s1`, the IC50 entry is “inactive”.
In the case of `Nc1ccc2c(c1)Cc1ccccc1-2`, the IC50 was 4.77 µM (active).
On to `NS(=O)(=O)c1ccc(-c2ccc(C=C3C(=O)NC(=S)NC3=O)o2)cc1`, for which the IC50 result is “inactive”.
In the case of `COP(=S)(OC)SCN1C(=O)c2ccccc2C1=O`, the IC50 entry was “inactive”.
Take `O=C1NC(=O)C(=Cc2csc3ccccc23)C(=O)N1`: the IC50 result is “inactive”.
The value for `O=C1NC(=O)N(c2ccccc2)C(=O)/C1=C\c1ccc2c3c(cccc13)CC2` was “inactive”; that for `CCOc1cccc(OCC)c2c(C)[n+](CC3CCCO3)c(C)c1-2` (configuration not stated) was “inactive”; that for `C[CH2][Hg][S]c1ccccc1C(=O)O` was “inactive”.
The value for `COc1ccc(CN2C(=O)NC(=O)/C(=C/c3ccc([N+](=O)[O-])o3)C2=O)cc1` was “inactive”; that for `CN(C)[C@@H]1C(=O)C(C(N)=O)=C(O)[C@@]2(O)C(=O)C3=C(O)c4c(O)cccc4[C@@](C)(O)[C@H]3[C@H](O)[C@@H]12` was “inactive”.
The same measure for `CCN1C(=O)C(=C/C=C/c2ccco2)C(=O)N(CC)C1=S`: “inactive”; for `CCCNC(=O)N1C2CCC1CC(O)(c1cccnc1)C2` (configuration not stated): “inactive”.
As for `O=c1cc(-c2ccc(O)c(O)c2)oc2cc(O)cc(O)c12`, the IC50 is 8.07 µM (active).
For `O=c1[nH]sc2cc(F)ccc12`, the IC50 result was “inactive”.
Consider `O=c1[nH]c(=S)n(C2CC2)c(O)c1/C=N/Nc1ccccc1`, for which the concentration for half-maximal inhibition (IC50) is 3.94 µM (active).
For `CCOc1ccc(N2C(=O)NC(=O)/C(=C\c3ccccc3[N+](=O)[O-])C2=O)cc1`, the IC50 entry was “inactive”.
In the case of `O=C1NC(=O)C(=Cc2ccc(OCCOc3ccc([N+](=O)[O-])cc3)cc2)C(=O)N1`, the IC50 result is “inactive”.
The same measure for `C[C@]12CC[C@@H]3c4ccc(O)c(O)c4CC[C@H]3[C@@H]1CC[C@@H]2O`: “inactive”; for `CCOc1ccccc1N1C(=O)NC(=O)/C(=C/c2ccc3c4c(cccc24)CC3)C1=O`: “inactive”.
Turning to `CCN1C(=O)/C(=C\c2ccc([N+](=O)[O-])s2)C(=O)NC1=S`, the IC50 result was “inactive”.
For `O=c1c2ccccc2[se]n1-c1ccccc1`, the IC50 was 10.9 µM (active).
Regarding `CCc1c(C)nc(N)nc1N1N=C1SC(C(C)=O)C(C)=O`, the IC50 result was “inactive”.
Consider `COc1cccc(C(=O)NC2CC3CCCC(C2)N3CC(=O)Nc2ccc(N(C)C)cc2)c1` (configuration not stated), for which the IC50 is 3.14 µM (active).
Consider `CN1C(=O)NC(=O)/C(=C/c2ccc([N+](=O)[O-])o2)C1=O`, for which the IC50 entry is “inactive”.
The value for `NCCc1c[nH]c2ccc(O)cc12` was 10.5 µM (active).
Consider `Cc1nc2cc([N+](=O)[O-])ccc2c(=O)n1-c1ccc(Br)cc1`, for which the IC50 result was “inactive”.
The value for `C=C1C(=O)O[C@H]2[C@H]1[C@H](OC(=O)CC(=O)O[C@@H]1C[C@@H](C)[C@@H]3C=CC(=O)[C@@]3(C)[C@H]3OC(=O)C(=C)[C@H]13)C[C@@H](C)[C@H]1C=CC(=O)[C@]12C` was “inactive”.
For the molecule `Cc1ccc2c(c1)=C/C(=C\c1c(O)[nH]c(=O)[nH]c1=O)C(=O)N=2`, the IC50 entry was “inactive”.
As to `O=C1NC(=O)N(Cc2ccco2)C(=O)/C1=C/c1cccn1CCOc1ccccc1Cl`, the IC50 entry is “inactive”.
Consider `C=CCN1C(=O)/C(=C/c2cc(C)n(-c3cccnc3)c2C)C(=O)NC1=S`, for which the IC50 result is “inactive”.
Regarding `CN(C)c1ccc(NC(=O)CN2C3CCCC2CC(NC(=O)c2ccccc2)C3)cc1` (configuration not stated), the half-maximal inhibitory concentration (IC50) is 3.12 µM (active).
In the case of `O=C1NC(=S)NC(=O)C1=Cc1cccn1-c1ccc(O)cc1`, the IC50 result was “inactive”.
On to `O=C(O)CCC(=O)NCCC1=c2ccccc2=N/C1=C\c1c(O)n(Cc2ccc(F)cc2)c(=S)[nH]c1=O`, for which the IC50 result is “inactive”.
